Screening data as filed in PubChem.
RE007 growth inh – qHTS Assay for Inhibitors of the HIV-1 protein Vpr. S. pombe RE007 Vpr strain, BacTiter-Glo ATP luminescence, 24 h. Potency, µM (titrated, usually from 92.2 µM), for the others: top-dose activity change, negative = less growth, hits mostly inhibitors. 0.21% of 360,000 active. AID 651644, 2012; active = well fitted falling curve with a large enough effect; inconclusive = small, poorly fitted or top-dose-only effect; inactive = no such curve, though single readings can be large or run the other way; note: potency is the fitted concentration of half-maximal effect; % is set by controls: 0 for no effect and ±100 for the full control effect; nearly all actives have a fitted effect of over 50% in size
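Fission yeast RE007 carrying one integrated HIV-1 vpr copy, seeded at OD 0.01 in PMG+AL medium with 23 nL pinned compound. Grown 24 h at 30 degrees; viability read by BacTiter-Glo luminescence after 5 min.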
TbPYK inhibitor – qHTS of Trypanosoma Brucei Inhibitors. TbPYK enzyme, Kinase-Glo Plus ATP luminescence, 45 min. 0.12% of 410,000 active. AID 624173, 2012. Potency, µM (doses to about 76.8 µM), inactives show at the highest dose activity, negative = inhibition, usual class: inhibitors; note: potency is the fitted concentration of half-maximal effect; % is set by controls: 0 for no effect and ±100 for the full control effect; nearly all actives have a fitted effect of over 50% in size
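Luminescent Kinase-Glo Plus end-point after 45 min room-temperature reaction of T. brucei pyruvate kinase started with 130 uM ADP (final). Buffer TEA 50 mM pH 7.2 with KCl, MgCl2, BSA, Tween-20; titration-based qHTS with fitted concentration-effect curves.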
CHX counter – Cycloheximide Counterscreen for Small Molecule Inhibitors of Shiga Toxin. 12% of 300,000 active. max response, %. cell reporter, cycloheximide protein synthesis inhibition counterscreen; in the data active = max response mostly above about 13%, no sharp cut-off; inactive = mostly below about 14%; note: read at 38.3 µM for the half of the compounds with a filed dose; 0% is about no effect
Giardia FBPA inh-1 – qHTS Assay for Inhibitors of Fructose-1,6-bisphosphate Aldolase from Giardia Lamblia. A8B2U2. purified Giardia FBPA. Potency, µM (highest dose often 59.6 µM), inactives show at the top dose activity, negative = inhibition, usual class: inhibitors. 0.71% of 290,000 active. AID 2451, 2010; note: potency is the fitted concentration of half-maximal effect; % is set by controls: 0 for no effect and ±100 for the full control effect; nearly all actives have a fitted effect of over 55% in size
Target sequence (A8B2U2 whole entry, looked up): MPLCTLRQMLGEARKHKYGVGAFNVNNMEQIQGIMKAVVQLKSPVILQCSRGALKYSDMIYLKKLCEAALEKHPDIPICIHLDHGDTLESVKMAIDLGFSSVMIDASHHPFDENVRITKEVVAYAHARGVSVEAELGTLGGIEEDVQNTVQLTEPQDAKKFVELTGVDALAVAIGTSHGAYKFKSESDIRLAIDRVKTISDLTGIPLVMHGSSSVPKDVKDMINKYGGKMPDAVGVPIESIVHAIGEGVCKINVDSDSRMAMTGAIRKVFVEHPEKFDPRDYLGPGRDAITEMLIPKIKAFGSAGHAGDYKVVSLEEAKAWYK
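40 nM FBPA preincubated 10 min at RT with compound (up to 57.5 uM final), then substrate plus GAPDH/TPI/NAD/arsenate coupling and diaphorase/resazurin added. Fluorescence read after 20 min at RT, 525/598 nm.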
LmPK inh – qHTS Assay for Inhibitors of Leishmania Mexicana Pyruvate Kinase (LmPK); purified LmPK, Kinase-Glo ATP luminescence, 1 h; Q27686; 0.37% of 290,000 active; Potency, µM (doses to about 57.5 µM), for inactives: top-dose activity change, negative = inhibition, actives largely listed as inhibitors; AID 1721, 2009; note: potency is the fitted concentration of half-maximal effect; % is set by controls: 0 for no effect and ±100 for the full control effect
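0.1 nM LmPK, 0.5 mM PEP, 0.1 mM ADP; 50 mM imidazole pH 7.2, 7 mM MgCl2, 50 mM KCl; 1 h RT. Kinase-Glo luminescence readout, normalized to no-enzyme (full inhibition) and uninhibited wells.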
Shiga toxin inh – A qHTS for Small Molecule Inhibitors of Shiga Toxin. 9.2% of 290,000 active. inhibition, % at 38.7 µM. Vero cells, Shiga toxin protein synthesis inhibition reporter; in the data active = inhibition mostly above about 28%, no sharp cut-off; inactive = mostly below about 43%; note: 0% is about no effect
Giardia growth – qHTS Assay for Inhibitors of Fructose-1,6-bisphosphate Aldolase from Giardia Lamblia: Giardia lamblia growth inhibition | shares compounds with Giardia FBPA inh-1 | Giardia lamblia trophozoite growth inhibition | Potency, µM (doses to about 57.5 µM), inactives show top-dose activity change, negative = inhibition, actives largely listed as inhibitors | 5% of 1,500 active | AID 2785, 2010;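 note: potency is the fitted concentration of half-maximal effect; trophozoites exposed to compound for 48 h at 37 °C; % is set by controls: 0 for no effect and ±100 for the full control effect; nearly all actives have a fitted effect of over 70% in size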
Mammalian tox – qHTS Assay for Inhibitors of Fructose-1,6-bisphosphate Aldolase from Giardia Lamblia: Mammalian cellular toxicity | shares compounds with Giardia FBPA inh-1 | mammalian cell viability counter-screen, qHTS | Potency, µM (highest dose often 57.5 µM), for the others: at the highest dose viability change, negative = toxicity, hits mostly inhibitors | 4% of 1,500 active | AID 2786, 2010;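 note: Chinese hamster ovary cells used as mammalian cytotoxicity surrogate; viability measured as cellular ATP by luminescence; potency is the fitted concentration of half-maximal effect; compound exposure lasted 48 h before reading; % is set by controls: 0 for no effect and ±100 for the full control effect; nearly all actives have a fitted effect of over 60% in size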
Giardia FBPA inh-2 – qHTS Assay for Inhibitors of Fructose-1,6-bisphosphate Aldolase from Giardia Lamblia: Primary screen confirmation | Potency, µM (series often up to 57.5 µM), without a hit: at the highest dose activity change, negative = inhibition, hits mostly inhibitors | 5% of 1,500 active | shares compounds with Giardia FBPA inh-1 | purified Giardia aldolase enzyme activity, qHTS | AID 2787, 2010; note: potency is the fitted concentration of half-maximal effect; % is set by controls: 0 for no effect and ±100 for the full control effect; nearly all actives have a fitted effect of over 45% in size
Rabbit FBPA inh – qHTS Assay for Inhibitors of Fructose-1,6-bisphosphate Aldolase from Giardia Lamblia: Rabbit FBPA Selectivity | AID 2794, 2010 | shares compounds with Giardia FBPA inh-1 | Rabbit muscle FBPA enzyme inhibition, selectivity counter-screen | Potency, µM (top dose mostly 57.5 µM), inactives show at the highest dose activity, negative = inhibition, actives largely listed as inhibitors | 4% of 1,500 active; note: potency is the fitted concentration of half-maximal effect; % is set by controls: 0 for no effect and ±100 for the full control effect; nearly all actives have a fitted effect of over 60% in size
GAPDH counter – qHTS Assay for Inhibitors of Fructose-1,6-bisphosphate Aldolase from Giardia Lamblia: Coupling assay counterscreen confirmation. AID 2795, 2010. 6% of 1,500 active. shares compounds with Giardia FBPA inh-1. Potency, µM (top dose mostly 57.5 µM), without a hit: at the top dose activity change, negative = inhibition, actives largely listed as inhibitors. GAPDH coupling enzyme counterscreen, biochemical, qHTS; note: potency is the fitted concentration of half-maximal effect; % is set by controls: 0 for no effect and ±100 for the full control effect; nearly all actives have a fitted effect of over 55% in size
Numbers without * were called inactive; ? = inconclusive; nt = no result shown; [ ] = another dose, or the depositor's remark. This is one part of a sample in which hits are shown more often than they occur. Unless noted, calls come from the whole dose curve; as a rule, active = well fitted curve in the direction sought with a large enough effect; inconclusive = small, poorly fitted or top-dose-only effect, or another doubt; inactive = no such curve, though single readings can be large; an effect the other way counts as inactive or inconclusive.

SMILES	RE007 growth inh	TbPYK inhibitor	CHX counter	Giardia FBPA inh-1	LmPK inh	Shiga toxin inh	Giardia growth	Mammalian tox	Giardia FBPA inh-2	Rabbit FBPA inh	GAPDH counter
O=S(=O)(NCc1ccccn1)C(F)(F)F	5%	0%	0	2.8µM*	1%	1	2%[10.4 µM]	1%	10%	6%	11%
CCOc1ccc(-c2cc(CCCC(=O)NCCc3ccccc3)no2)cc1	-16%	-9%	8	5%	5%	52	nt	nt	nt	nt	nt
CCOc1ccc2c(c1)c(=O)c(C(=O)c1ccc3c(c1)OCO3)cn2Cc1ccc(F)cc1	nt	2%	nt	nt	nt	nt	nt	nt	nt	nt	nt
O=C(CSc1nnnn1-c1ccc2c(c1)OCCO2)Nc1nc2c(s1)CCCC2	-5%	-7%	1	16%	8%	20	nt	nt	nt	nt	nt
Nn1cnnc1N/N=C/c1ccc(F)cc1	6%	-7%	2	20µM*	-3%	-3	12%	9%	?	-11%	?
O=c1c(O)cccc2cc(O)c(O)c(O)c12	?	-28%	1	14µM*	-3%	4	-16%[38.3 µM]	-18%	10µM*	16µM*	37µM*
CCc1cnc2c(c1SCc1c(F)cccc1Cl)c(=O)n(C)c(=O)n2C	nt	-3%	nt	nt	nt	nt	nt	nt	nt	nt	nt
COc1ccc(C(=O)NC(=S)N2CCOCC2)cc1Br	2%	?	-3	16µM*	1%	-6	?	-2%	-2%	5%	7%
COc1ccc(C(CNC(=O)c2cccc(S(=O)(=O)N3CCCCC3)c2)N2CCCC2)cc1 (configuration not stated)	7%	0%	nt	nt	nt	nt	nt	nt	nt	nt	nt
NC(=O)C1CCN(C(=O)Nc2csc3ccccc23)CC1	6%	0%	1	-14%	0%	-6	nt	nt	nt	nt	nt
Brc1ccccc1OCCN1CCOCC1	5%	17%	2	28µM*	-2%	-9	31%	0%	1%	-7%	7%
CC(C)c1ccccc1OCC(O)CN1CCN(S(=O)(=O)c2ccc([N+](=O)[O-])cc2)CC1 (configuration not stated)	8%	3%	-2	18µM*	-4%	-2	5.6µM*	2%	-4%	-11%	-7%
C/C=C/C1=Cc2ccccc2C(CC(=O)OC)N1C(=O)OC (configuration not stated)	nt	nt	nt	3%[12.9 µM]	-1%[11.5 µM]	nt	nt	nt	nt	nt	nt
O=C(NN1C(=O)CSC1=S)c1cccnc1	2%	-6%	-3	16µM*	0%	-12	10%	-1%	1%	3%	11%
COCCNc1nc(NCc2ccc(NC(C)=O)cc2)c2sc(-c3ccccc3)cc2n1	-13%	-5%	nt	nt	nt	nt	nt	nt	nt	nt	nt
